Data taken from PubChem BioAssay AID488969 (Vanderbilt High Throughput Screening Facility, 2010).
Over roughly 110,000 compounds, “z-score” has its median near -0.1; the highest 2% begin near 2. Shown is part of a subset that was picked to be rich in the highest values. The source made the active and inactive calls.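 How the source made its calls: active means z-score in the third read window above 3 or below -3; inactive means the rest.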 Non-standard residues stand in square brackets, D forms with d. Residues, ends and D or L forms follow the SMILES beside them. ξ: configuration not given here. *: point of attachment. Boc = CC(C)(C)OC(=O)*; ξP = O=C(O)C1CCCN1

molecular target: Metabotropic glutamate receptor 8 (Rattus norvegicus) (UniProt P70579); assay: rat mGluR8 modulators via GIRK flux, primary screen, cell-based, thallium flux, HTS (AID 488969); details: HEK293 rat mGluR8, GIRK (G protein-gated inwardly rectifying potassium channel) thallium flux, FluoZin2; at 10 µM; stronger effect = higher value; submaximal glutamate (EC20) added with thallium
Sequence (P70579 whole entry, looked up): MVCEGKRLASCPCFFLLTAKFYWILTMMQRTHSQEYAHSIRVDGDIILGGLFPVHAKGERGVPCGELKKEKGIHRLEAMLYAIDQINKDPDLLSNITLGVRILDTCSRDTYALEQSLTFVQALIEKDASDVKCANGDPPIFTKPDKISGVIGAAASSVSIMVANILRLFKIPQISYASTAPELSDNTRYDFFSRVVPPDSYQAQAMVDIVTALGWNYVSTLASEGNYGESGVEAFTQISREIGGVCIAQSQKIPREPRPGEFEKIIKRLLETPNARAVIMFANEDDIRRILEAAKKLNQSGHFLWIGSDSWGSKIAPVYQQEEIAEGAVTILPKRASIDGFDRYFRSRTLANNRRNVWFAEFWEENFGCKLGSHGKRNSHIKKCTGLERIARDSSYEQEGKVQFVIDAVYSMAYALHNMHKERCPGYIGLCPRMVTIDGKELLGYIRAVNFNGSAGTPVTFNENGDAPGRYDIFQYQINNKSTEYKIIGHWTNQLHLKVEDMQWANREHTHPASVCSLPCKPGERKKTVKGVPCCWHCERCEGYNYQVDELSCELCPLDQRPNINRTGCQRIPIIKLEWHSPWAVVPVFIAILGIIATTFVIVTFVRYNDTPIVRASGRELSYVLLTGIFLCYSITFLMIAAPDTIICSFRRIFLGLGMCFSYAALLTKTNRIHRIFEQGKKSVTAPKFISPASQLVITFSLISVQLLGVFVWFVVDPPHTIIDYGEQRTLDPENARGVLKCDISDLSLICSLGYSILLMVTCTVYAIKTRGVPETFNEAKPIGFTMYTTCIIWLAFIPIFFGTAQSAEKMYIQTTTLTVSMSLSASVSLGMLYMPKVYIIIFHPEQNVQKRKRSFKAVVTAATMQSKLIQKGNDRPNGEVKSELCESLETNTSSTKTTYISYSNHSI

Row | SMILES | z-score
1 | CCOc1ccc(Cn2ccnc2CCl)cc1[N+](=O)[O-] | -0.00871
2 | CCCOc1ccc(C2=NNC(c3cccs3)=Nc3ccc(OC)cc32)cc1 | -0.471
3 | COc1ccccc1C(=O)Nn1cnc2ccccc2c1=O | 0.366
4 | COc1cccc2[nH]c3c(N4CCC(C(N)=O)CC4)ncnc3c12 | 0.0357
5 | O=C1CN=C(Nc2cccc(C(F)(F)F)c2)N1C1CCCC1 | -2.95
6 | CCOCCn1c(=NC(=O)c2cc3ccccc3oc2=O)sc2cc(S(N)(=O)=O)ccc21 | -0.105
7 | CC(C)OCCCNC(=O)C(C)Oc1ccccc1 (stereo unspecified) | -0.305
8 | Cc1ccc(NC(=O)COC(=O)/C=C/c2ccco2)cc1S(=O)(=O)N(C)C | 1.23
9 | Cc1ccc(C(=O)c2ccccc2C(=O)O)c(O)c1 | 0.0184
10 | COC(=O)CNC(=O)C1CCCN1C(=O)OC(C)(C)C (stereo unspecified) (Boc-[ξP]-Gly-OMe) | -0.536
11 | Cc1ccccc1OCC(=O)N/N=C/c1cccn1C | 2.42
12 | O=C(CSc1ncnc2c1cnn2-c1ccc(Cl)cc1)NCc1ccc2c(c1)OCO2 | 3.12 (active)
13 | COc1cc(-c2nnc(SCC(=O)N3CCCC3)o2)cc(OC)c1OC | 2.2
14 | O=C(c1cnn2c(C(F)(F)F)cc(-c3ccco3)nc12)N1CCCCCC1 | 2.24
15 | Cc1ccc(-c2c(C)n([O-])c3c([n+]2=O)CCC3)cc1 | -0.263
16 | O=C(NC(=S)N1CCN(c2ccc(Cl)cc2[N+](=O)[O-])CC1)c1cccs1 | 9.46 (active)
17 | Cc1nnc2c3ccccc3c(-c3cccc4ccccc34)nn12 | -1.04
18 | COc1ccc(Cl)cc1NC(=O)CN(C)C1CCCCC1 | 0.225
19 | CN(CC(=O)Nc1cccnc1)S(=O)(=O)c1ccccc1 | -0.0827
20 | Cc1ccc(CSc2nc3ccncc3[nH]2)cc1 | 2.46
21 | O=C(COC(=O)c1ccccc1C(=O)c1ccccc1)NCCc1ccc(Cl)cc1Cl | -0.0656
22 | C=CCn1c(-c2ccccc2)c[nH]c1=S | 0.229
23 | CCCCC(=O)Nc1ccc(NC(=O)C2CC2)cn1 | 0.324

Row | SMILES | z-score
24 | O=C(Nc1ccc(Cl)c(Cl)c1)Nc1nnc(CC2=CCCCC2)s1 | 0.0021
25 | C=CCn1c(=S)[nH]c2nc3c(cc2c1=O)CCCC3 | 4.15 (active)
26 | O=C(Nc1ncccn1)c1cc([N+](=O)[O-])cc([N+](=O)[O-])c1 | -0.131
27 | CCOC(=O)C1=C(O)/C(=C\c2cccc(OC)c2)N=C1C | -0.194
28 | Cc1cccc(N2CCN(C(=O)c3ccc(Cl)c(S(=O)(=O)N4CCc5ccccc5C4)c3)CC2)c1C | 3.61 (active)
29 | CC(=O)N1CCN=C1SCc1ccccc1 | -0.898
30 | COC(=O)CNc1nc(OC)nc(N(C)C)n1 | 0.391
31 | CCOc1ccc(N2CC(C(=O)Nc3ccccc3OC)CC2=O)cc1 (stereo unspecified) | 1.1
32 | Cc1cc(Nc2ccc(Cl)cc2)nc(NCc2ccccc2)n1 | -0.173
33 | Cc1ccc(NC(=O)c2ccc(OC(=O)COc3ccc(Cl)cc3C)cc2)cc1 | -0.069
34 | Cc1c(C#N)c2ncn(Cc3ccccn3)c(=O)c2n1-c1ccccc1 | -0.89
35 | FC(F)(F)COc1nc(N2CCCCC2)nc(N2CCNCC2)n1 | 2.6
36 | Cc1ccccc1OC(=O)n1c(=S)oc2cc(Cl)ccc21 | 1.42
37 | O=C(COC(=O)c1ccc([N+](=O)[O-])s1)Nc1ccccc1 | -0.0827
38 | CCN(C(=O)CN1CCN(c2ccccc2)CC1)c1c(N)n(Cc2ccccc2)c(=O)[nH]c1=O | -0.349
39 | COc1ccc(CC(=O)OCCN(C)C)cc1 | 0.0321
40 | Cc1cccc(C(=O)Nc2nnc(-c3ccco3)o2)c1 | 0.11
41 | COc1ccc(/C=N/NC(=O)c2nc(-c3ccccc3)cc(-c3ccccc3)n2)cc1 | 8.06 (active)
42 | CCN=c1scc(-c2cccs2)n1/N=C/c1cc(OC)ccc1O | 2.02
43 | Cc1ccc(S(=O)(=O)NCc2c(-c3ccccc3)c3cc(Cl)ccc3[nH]c2=O)cc1 | -0.178
44 | CCCCNC(=S)NNC(=O)c1csc(CC)c1 | -0.0512
45 | Cn1c(SCC(=O)N2c3ccccc3CCc3ccccc32)nnc1-c1cc2ccccc2cc1O | -0.13
46 | Cc1cc(C(=O)OCC(=O)NC(C)(C)C)c2ccccc2n1 | -0.284

Row | SMILES | z-score
47 | O=C(Nc1nnc(-c2ccccc2)o1)c1cccc(N2C(=O)CCC2=O)c1 | -0.326
48 | Cc1csc(NC(=O)Cc2c[nH]c3ccccc23)n1 | -0.137
49 | Cc1cc(OCCN2CCCCC2)nc2ccccc12 | 0.234
50 | COc1cc(OC)c(OC)cc1/C=N/NC(=O)c1ccc(=O)n(C)c1 | -0.238
51 | CCOC(=O)Nc1sc2c(c1C(=O)OCC)CCC2 | 0.418
52 | Cc1noc(C)c1C(=O)OC(C(=O)NC1CCCC1)c1ccc(F)cc1 (stereo unspecified) | 0.659
53 | COc1ccc(/C=N/Nc2cc(C)nc(NS(=O)(=O)c3ccc(C)cc3)n2)cc1 | -0.501
54 | COc1cccc(-n2c(SCC(=O)N3CCCC3)nc3c([nH]c4ccccc43)c2=O)c1 | -0.189
55 | O=C(NNC(=S)Nc1ccccc1)c1cccc(Br)c1 | 3.98 (active)
56 | O=C(c1ccco1)N1CCN(S(=O)(=O)c2ccc(S(=O)(=O)NC3CC3)cc2)CC1 | -0.31
57 | Cc1cc(C(=O)N/N=C2\CCCC(C)C2)n[nH]1 (stereo unspecified) | -0.208
58 | Clc1ccccc1-c1ccc(/C=N/n2cnnc2)o1 | 0.334
59 | Cc1cc2c(cc1C)NC1(C(=O)Nc3ccccc31)C1=C(CC(C)(C)CC1=O)N2 (stereo unspecified) | 0.0524
60 | CCC(=O)N1CCc2cc(S(=O)(=O)NCCCOC)ccc21 | -0.216
61 | COc1cccc(C2C(C#N)=C(N)Oc3c2oc(CO)cc3=O)c1 (stereo unspecified) | -1.28
62 | CCOc1cc(C)c(Cl)cc1S(=O)(=O)NCc1ccc2c(c1)OCO2 | -0.837
63 | CCOC(=O)c1c(-c2ccccc2)csc1NC(=O)C1CCCO1 (stereo unspecified) | -0.568
64 | O=C(COC(=O)c1cc(-c2cccs2)nn1-c1ccccc1)Nc1ccc(Cl)c([N+](=O)[O-])c1 | 0.0111
65 | COc1cccc(C(=O)NC(C)c2ccc(Br)cc2)c1 (stereo unspecified) | -0.143
66 | COc1ccccc1CNCc1ccc(OC)c(OC)c1OC | 2.07
67 | CCOC(=O)c1nn(-c2ccccc2)c(=O)cc1SC(C)C | -0.0576
68 | COc1cc(NC2=Nc3cccc4cccc2c34)cc(OC)c1OC | -0.385
69 | COc1ccc(OC)c(NC(=O)C2CCN(Cc3cnn(-c4ccccc4)c3-n3cccc3)CC2)c1 | -0.109

Row | SMILES | z-score
70 | CN1/C(=C\C(=S)NC(=O)c2ccc([N+](=O)[O-])cc2)C(C)(C)c2ccccc21 | 0.213
71 | O=C(CSc1cccc2cccnc12)NCc1ccco1 | -0.028
72 | CC(C)c1nc(N2CCCC2)c(C#N)c2c1CCCC2 | 0.908
73 | O=C(Cn1[nH]c(=O)c2ccccc2c1=O)NCc1cccnc1 | -0.377
74 | Cc1c(NC(=O)c2cc3nc(-c4ccc(Br)cc4)cc(C(F)(F)F)n3n2)c(=O)n(-c2ccccc2)n1C | -0.51
75 | CCN(CC)c1ccc2cc(-c3nnc(-c4ccccc4)o3)c(=O)oc2c1 | 2.42
76 | CCOC(=O)c1cc2n(c1N)-c1ccccc1C2=O | 5.13 (active)
77 | COc1ccccc1CC(=O)N1CCN(c2cccc(C(F)(F)F)c2)CC1 | 0.359
78 | Cc1ccc(C2CC2c2n[nH]c(=S)n2-c2ccc(C)cc2)cc1 (stereo unspecified) | 2.34
79 | Cc1sc2ncnc(NCCc3ccc(S(N)(=O)=O)cc3)c2c1C | 0.0936
80 | O=C1CN(C(=O)CSc2nc3cc(Cl)ccc3c(=O)n2Cc2ccccc2)c2ccccc2N1 | 7.11 (active)
81 | COc1cc(C(=O)NCCc2ccc3c(c2)OCCO3)ccc1OCC(=O)N1CCOCC1 | 0.0469
82 | COc1cc(-c2nc3ccccc3c(=O)n2N)cc(OC)c1OC | -0.0215
83 | CCOC(=O)C1CCCN(C(=O)CSc2nccn2C)C1 (stereo unspecified) | 2.87
84 | FC(F)Oc1ccc(NC(=S)NCc2ccccc2)cc1Cl | 0.178
85 | Cc1cccc2c1N1C(=O)c3c(C(=O)O)cccc3C1CC2C (stereo unspecified) | -0.265
86 | CCc1cc(C(=O)OC)c(NC(=O)CCC(=O)O)s1 | -0.105
87 | Cc1ccc(S(=O)(=O)N2CCOCC2)cc1C(=O)OCC(=O)Nc1ccc2c(c1)OCO2 | -0.412
88 | CCC(C(=O)NC1CCCC1)N(C(=O)Cn1nnc(-c2ccc(C)cc2)n1)C1CCCC1 (stereo unspecified) | -0.114
89 | COc1ccc(NC2CS(=O)(=O)CC2NCc2ccccc2)cc1 (stereo unspecified) | 0.261
90 | c1ccc(-c2ccn3nnnc3n2)cc1 | -0.244
91 | CCOC(=O)c1nn(-c2ccc(F)cc2)c2nc(Nc3ccccc3)cc(=O)n12 | -0.123
92 | COc1ccc(CCn2c(C)cc(C(=O)CSc3nnnn3-c3ccccc3)c2C)cc1 | 0.292

Row | SMILES | z-score
93 | CC(C)NC(=O)c1ccccc1NC(=O)/C=C/c1cccc([N+](=O)[O-])c1 | -0.52
94 | CCSc1nc2ccccc2c(=O)n1OCC(=O)OC | -0.148
95 | O=C(O)C1CCCCC1C(=O)Nc1ccccc1Cl (stereo unspecified) | -0.189
96 | Cc1cccc2sc(NC(=O)CSCc3ccccc3)nc12 | 0.801
97 | Cc1ccc(C(=O)NCCNc2ccc(Cl)cc2[N+](=O)[O-])o1 | -0.083
98 | CC1CCN(c2oc(-c3cccc4ccccc34)nc2C#N)CC1 | 0.305
99 | CC(Oc1ccc(Cl)cc1)C(=O)NNC(=S)NC(=O)c1ccco1 (stereo unspecified) | 5.62 (active)
100 | O=C(CCc1ccc(S(=O)(=O)NC2CCCCC2)cc1)N(Cc1ccccc1)Cc1ccccc1 | -0.22
101 | Cc1cccc2sc(NC(=O)CN3C(=O)c4ccccc4C3=O)nc12 | -0.16
102 | Cc1ccc(C(=O)CSc2nc3ccccc3c(=O)n2-c2ccccc2)s1 | 0.061
103 | Cc1ccc2c(c1)C(c1ccccc1)N(C(=O)C(C)C)CC(=O)N2 (stereo unspecified) | -0.0998
104 | CC(C)NC(=O)/C(=C/c1ccco1)c1ccccc1 | 2.43
105 | COc1ccccc1C(=O)NNC(=S)NC(=O)c1ccco1 | 1.4
106 | COc1ccc(CNC(=O)CSCc2cnn(-c3ccccc3)c2-n2cccc2)cc1 | 0.0302
107 | CC1(C)NC(=O)N(CCSc2ccc(Cl)cc2)C1=O | -0.257
108 | CCOC(=O)c1c(-c2ccccc2)[nH]c2ccc(O)cc12 | -0.821
109 | Cc1ccc(-c2cnc(SCC(=O)N3CCCc4ccccc43)n2C)cc1 | -0.31
110 | Cc1ccc(C(=O)N(Nc2nc3ccccc3s2)C(=O)c2ccc(C)cc2)cc1 | 0.0589
111 | CC1CCCCC1NC(=S)Nc1ccc(SC(F)F)cc1 (stereo unspecified) | 5.08 (active)
